Experiment [1] is described as follows: Nuclear factor erythroid 2-related factor 2/antioxidant responsive element (Nrf2/ARE) small molecule agonists: qHTS cell viability counter screen in human keratinocytes (AID 1919968; active = well fitted curve in the direction sought with a large enough effect in the repeat runs; an effect the other way counts as inactive or inconclusive; note: nearly all actives have a fitted effect of over 55% in size). The essentials:
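KeratinoSens cells (HaCaT keratinocytes stably carrying an ARE-luciferase reporter) were seeded at 1,500 cells/well and rested 5 h at 37 C/5% CO2. They were then exposed to compounds in DMSO for 23 h. Viability was read by CellTiter-Fluor fluorescence after 1 h.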
(qHTS replaces the single test concentration by a dilution series.)

Experiment [2] can be described thus: Nuclear factor erythroid 2-related factor 2/antioxidant responsive element (Nrf2/ARE) small molecule agonists: luciferase reporter gene qHTS assay in human keratinocytes (AID 1919969). Note: nearly all actives have a fitted effect of over 35% in size. Note: potency is the fitted concentration of half-maximal effect. A general note: Reporter assays use an easily measured gene product as a stand-in for the process of interest.
For experiment [3], the target named is Gonadotropin-releasing hormone receptor (Homo sapiens) (UniProt P30968). Nature of the experiment: Human gonadotropin-releasing hormone receptor (GnRHR) small molecule agonists, calcium flux assay in GnRHR-HEK293 cells (AID 1920063). Note: nearly all actives have a fitted effect of over 35% in size. In short, it runs like this:
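HEK293 cells stably expressing human GnRHR were plated 18 h at 37 °C, loaded with calcium dye 1 h at 37 °C, then given compound in agonist mode; fluorescence (Ex/Em 480/540) read kinetically for 3 min at 1 s intervals.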
A general note: Calcium assays in cells follow changes in intracellular calcium, usually with a dye or a luminescent sensor.

The target of experiment [4] is KiSS-1 receptor (Homo sapiens) (UniProt Q969F8). Nature of the experiment: Human kisspeptin (KISS1R) small molecule agonists, calcium flux assay in KISS1R-HEK293 cells (AID 1920064; active = well fitted curve in the direction sought with a large enough effect in the repeat runs; an effect the other way counts as inactive or inconclusive). The essentials:
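HEK293 cells stably expressing human KISS1R were plated 18 h at 37 °C, loaded with calcium dye for 1 h at 37 °C, then given compound by pin tool. Fluorescence (Ex/Em 480/540) was read kinetically for 3 min.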

Experiment [5] in a line: G protein-coupled receptor (GPCR) small molecule agonists, calcium flux assay: HEK293 wild type cell line counter screen (AID 1920065). In short, it runs like this:
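Cells were plated and cultured 18 h at 37 C/5% CO2, then loaded with calcium dye for 1 h at 37 C. Compounds in DMSO were pin-transferred in agonist mode, and fluorescence (Ex/Em 480/540) was read kinetically for 3 min at 1 s intervals.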

Experiment [6] in a line: p53 small molecule agonists, cell-based qHTS assay with rat liver microsomes (AID 1963578). In short, it runs like this: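 Read-out is beta-lactamase reporter fluorescence (LiveBLAzer, 2 h, room temperature, dark) in p53RE-bla cells treated 16 h at 37 C with compound, rat liver microsomes and NADPH, both 0.5 mg/mL final.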
Experiment [7] can be described thus: p53 small molecule agonists, cell-based qHTS assay with human liver microsomes: qHTS cell viability counter screen (AID 1963579). Note: nearly all actives have a fitted effect of over 45% in size. In short, it runs like this: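 Cells carrying the p53 response-element beta-lactamase reporter are treated for 16 h at 37 C with test compounds in the presence of human liver microsomes and NADPH (both 0.5 mg/mL final); ATP-based CellTiter-Glo luminescence then reports viability.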

The nature of experiment [8]: p53 small molecule agonists, cell-based qHTS assay with rat liver microsomes: qHTS cell viability counter screen (AID 1963580). Note: nearly all actives have a fitted effect of over 45% in size. In short, it runs like this:
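Viability is assessed in parallel with the p53 reporter read: HCT-116 p53RE-bla cells receive compounds plus rat microsomes and NADPH (0.5 mg/mL final apiece), incubate 16 h at 37 C, and then CellTiter-Glo luminescence is recorded.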

Experiment [9] in a line: p53 small molecule agonists, cell-based qHTS assay: qHTS cell viability counter screen (AID 1963581). Note: nearly all actives have a fitted effect of over 45% in size. In short, it runs like this:
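p53RE-bla HCT-116 cells were exposed to compounds for 16 h at 37 C; after the beta-lactamase FRET read in the same wells, CellTiter-Glo was added and luminescence (intracellular ATP) read after 30 min at room temperature.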

Experiment [10] in a line: p53 small molecule agonists, cell-based qHTS assay (AID 1963582; active = well fitted activation curve with a large enough effect in the signal ratio in the repeat runs, not every such curve was filed as active; the % refers to the signal ratio). In short, it runs like this:
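p53RE-bla beta-lactamase reporter cells rested 5 h at 37 C/5% CO2, then received compounds in DMSO by pin transfer and were incubated 16 h at 37 C. LiveBLAzer B/G FRET substrate was loaded for 2 h at room temperature before fluorescence reading.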

The target in experiment [11] is 5-hydroxytryptamine receptor 2A (Homo sapiens) (UniProt P28223). Nature of the experiment: 5-hydroxytryptamine receptor 2A (HTR2A) small molecule antagonists, cell-based qHTS assay (AID 1963586). Note: nearly all actives have a fitted effect of over 45% in size. The essentials:
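Antagonist-mode intracellular calcium assay: DOI (4 nM) added after 5 min compound pre-incubation at room temperature to dye-loaded HTR2A-CHO cells. Fluorescence followed for 3 min, sampled every second.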

The target is the same in experiment [12]. Nature of the experiment: 5-hydroxytryptamine receptor 2A (HTR2A) small molecule agonists, cell-based qHTS assay (AID 1963587). Note: nearly all actives have a fitted effect of over 30% in size. The essentials:
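CHO cells stably expressing human HTR2A, plated 18 h, loaded with calcium dye 1 h at 37 C. Agonist mode: compounds added and intracellular calcium fluorescence recorded kinetically for 2 min at 1 sec intervals.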

Experiment [13] has as its target Muscarinic acetylcholine receptor M1 (Homo sapiens) (UniProt P11229). The experiment in a line: Cholinergic receptor muscarinic 1 (CHRM1) small molecule antagonists, cell-based qHTS assay (AID 1963588). Note: nearly all actives have a fitted effect of over 40% in size. The essentials:
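CHRM1-CHO calcium-flux assay, antagonist mode. Cells were seeded 18 h, dye-loaded 1 h at 37 C and given compound for 5 min at RT, then acetylcholine was added at 50nM. FDSS fluorescence was read 3 min; 15 concentrations, three runs.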

Experiment [14] has the same target. The experiment in a line: Cholinergic receptor muscarinic 1 (CHRM1) small molecule agonists, cell-based qHTS assay (AID 1963589). Note: nearly all actives have a fitted effect of over 35% in size. In short, it runs like this: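 CHO cells stably expressing human CHRM1, seeded 18 h at 37 C/5% CO2, dye-loaded 1 h at 37 C, then given compound in agonist mode; intracellular calcium fluorescence read kinetically at 1 s intervals. Fifteen concentrations, three independent runs.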

Experiment [15] in a line: cAMP Responsive Elements (CRE) small molecule agonists, cell-based qHTS assay (AID 1963590). In short, it runs like this:
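CRE-bla HEK 293T cells in DMEM with 10% dialyzed FBS, NEAA, pyruvate and 25 mM HEPES were plated 18 h at 37 C/5% CO2, then exposed to compounds in DMSO for 3 h before LiveBLAzer B/G FRET substrate addition.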

The nature of experiment [16]: cAMP Responsive Elements (CRE) small molecule antagonists, cell-based qHTS assay (AID 1963591; active = well fitted inhibition curve with a large enough effect in the signal ratio in the repeat runs, not every such curve was filed as active; the % refers to the signal ratio). The essentials: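 CRE-bla HEK293T cells were plated 18 h at 37 °C/5% CO2, pinned with compound in DMSO, then stimulated with NKH477 at 0.25 uM final for 3 h. LiveBLAzer B/G FRET substrate was added and plates incubated 2 h at room temperature.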
For experiment [17], the target named is Beta-2 adrenergic receptor (Homo sapiens) (UniProt P07550). Nature of the experiment: Adrenergic beta2 receptor (ADRB2) small molecule antagonists, cell-based qHTS assay (AID 1963592). Note: series mostly up to about 92 µM; nearly all actives have a fitted effect of over 50% in size. The essentials:
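Cells (CHO, stable ADRB2 overexpression) incubated 18-20hr at 37C; compounds added from DMSO; agonist mix (1nM isoproterenol, 100uM IBMX, 25uM Ro-20-1724) added; 0.5hr RT; d2-cAMP and anti-cAMP-cryptate added; 1hr RT; 665/615 nm read.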

For experiment [18] the target is unchanged. The experiment in a line: Adrenergic beta2 receptor (ADRB2) small molecule agonists, cell-based qHTS assay (AID 1963593).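 Note: CHO cells stably overexpressing human ADRB2.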 In short, it runs like this:
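CHO cells stably over-expressing ADRB2 were plated overnight at 37C, then dosed with compounds plus a stimulation mix containing 100uM IBMX and 25uM Ro-20-1724 for 0.5hr at room temperature. cAMP was measured by HTRF competition, 1hr.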

For experiment [19], the target named is D(2) dopamine receptor (Homo sapiens) (UniProt P14416). The experiment in a line: Dopamine D2 receptor (DRD2) small molecule agonists, cell-based qHTS assay (AID 1963594). Note: nearly all actives have a fitted effect of over 35% in size. The essentials: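 HEK293 cells stably expressing human DRD2, pre-treated with PDE inhibitor Ro20-1724 (0.1 mM final) and compound 10 min at room temperature, then stimulated with NKH477 (200nM […]) for 30 min. cAMP read by HTRF (665/620 nm).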

Experiment [20] has the same target. The experiment in a line: Dopamine D2 receptor (DRD2) small molecule antagonists, cell-based qHTS assay (AID 1963595; active = well fitted inhibition curve with a large enough effect in the signal ratio in the repeat runs, with a control signal flat; the % refers to the signal ratio). In short, it runs like this:
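Antagonism was scored as restored cAMP in HEK293-DRD2 cells. These cells were stimulated with 200 nM NKH477 and 12 nM quinpirole for 30 min at room temperature, in the presence of 0.1 mM Ro20-1724.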

SMILES strings stand for the structures. Values without a mark were called inactive. Records with an inconclusive call do not appear. The source made the active and inactive calls. Unless noted, calls come from the whole dose curve.

Sequence of Muscarinic acetylcholine receptor M1 (Homo sapiens) (P11229 whole entry, looked up): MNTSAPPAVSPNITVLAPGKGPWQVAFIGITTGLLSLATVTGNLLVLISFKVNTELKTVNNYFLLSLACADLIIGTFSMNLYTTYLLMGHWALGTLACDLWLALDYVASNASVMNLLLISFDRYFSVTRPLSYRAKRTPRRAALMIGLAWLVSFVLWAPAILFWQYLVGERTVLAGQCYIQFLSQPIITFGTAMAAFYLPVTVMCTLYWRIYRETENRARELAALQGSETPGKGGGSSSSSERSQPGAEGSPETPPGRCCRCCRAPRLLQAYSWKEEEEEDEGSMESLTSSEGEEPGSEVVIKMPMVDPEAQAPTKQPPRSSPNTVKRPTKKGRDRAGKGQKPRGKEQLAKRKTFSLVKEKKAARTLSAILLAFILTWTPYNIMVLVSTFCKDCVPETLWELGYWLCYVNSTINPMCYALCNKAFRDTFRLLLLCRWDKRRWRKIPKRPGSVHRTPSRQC
Sequence of D(2) dopamine receptor (Homo sapiens) (P14416 whole entry, looked up): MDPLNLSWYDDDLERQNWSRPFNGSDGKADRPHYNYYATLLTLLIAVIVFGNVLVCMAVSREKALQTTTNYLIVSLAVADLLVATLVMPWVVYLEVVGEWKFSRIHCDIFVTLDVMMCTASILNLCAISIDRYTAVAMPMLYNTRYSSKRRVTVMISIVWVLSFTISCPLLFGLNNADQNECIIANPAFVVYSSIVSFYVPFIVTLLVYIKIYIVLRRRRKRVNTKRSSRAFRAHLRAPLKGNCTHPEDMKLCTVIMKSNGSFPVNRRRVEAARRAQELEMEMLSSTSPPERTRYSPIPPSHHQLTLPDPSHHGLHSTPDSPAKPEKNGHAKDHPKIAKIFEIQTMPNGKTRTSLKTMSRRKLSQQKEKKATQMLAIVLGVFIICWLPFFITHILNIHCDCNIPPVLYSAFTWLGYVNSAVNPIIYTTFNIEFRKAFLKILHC
Sequence of Gonadotropin-releasing hormone receptor (Homo sapiens) (P30968 whole entry, looked up): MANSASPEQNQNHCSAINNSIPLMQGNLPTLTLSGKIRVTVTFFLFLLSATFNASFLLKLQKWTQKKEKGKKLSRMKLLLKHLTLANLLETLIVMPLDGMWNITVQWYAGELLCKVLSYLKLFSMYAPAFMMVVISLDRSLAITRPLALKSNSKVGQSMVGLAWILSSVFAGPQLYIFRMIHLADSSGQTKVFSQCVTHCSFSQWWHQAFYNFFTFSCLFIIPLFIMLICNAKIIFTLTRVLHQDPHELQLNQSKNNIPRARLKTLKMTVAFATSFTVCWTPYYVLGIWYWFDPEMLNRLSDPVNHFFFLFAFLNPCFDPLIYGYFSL
Sequence of 5-hydroxytryptamine receptor 2A (Homo sapiens) (P28223 whole entry, looked up): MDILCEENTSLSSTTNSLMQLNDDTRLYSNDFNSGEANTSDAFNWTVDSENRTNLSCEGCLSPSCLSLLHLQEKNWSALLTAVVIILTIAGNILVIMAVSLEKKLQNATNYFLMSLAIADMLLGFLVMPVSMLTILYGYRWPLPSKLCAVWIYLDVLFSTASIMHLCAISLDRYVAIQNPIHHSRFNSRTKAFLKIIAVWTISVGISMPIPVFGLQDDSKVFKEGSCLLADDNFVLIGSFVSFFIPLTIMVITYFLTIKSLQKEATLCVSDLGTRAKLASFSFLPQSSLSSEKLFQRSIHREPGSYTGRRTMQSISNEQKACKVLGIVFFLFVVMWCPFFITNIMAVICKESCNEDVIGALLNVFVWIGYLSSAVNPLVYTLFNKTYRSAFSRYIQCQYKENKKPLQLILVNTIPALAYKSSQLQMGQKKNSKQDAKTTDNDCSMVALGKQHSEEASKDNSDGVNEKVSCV
Sequence of Beta-2 adrenergic receptor (Homo sapiens) (P07550 whole entry, looked up): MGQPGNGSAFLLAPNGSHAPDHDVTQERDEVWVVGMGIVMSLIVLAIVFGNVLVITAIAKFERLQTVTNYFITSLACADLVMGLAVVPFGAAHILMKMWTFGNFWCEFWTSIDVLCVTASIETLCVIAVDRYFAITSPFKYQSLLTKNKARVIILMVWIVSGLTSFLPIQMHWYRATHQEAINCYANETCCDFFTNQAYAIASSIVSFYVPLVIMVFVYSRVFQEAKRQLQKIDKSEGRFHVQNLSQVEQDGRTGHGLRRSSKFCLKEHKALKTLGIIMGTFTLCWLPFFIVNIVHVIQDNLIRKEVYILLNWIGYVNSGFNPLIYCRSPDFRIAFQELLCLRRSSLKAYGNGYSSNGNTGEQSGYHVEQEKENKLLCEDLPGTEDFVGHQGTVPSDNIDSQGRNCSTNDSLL
Sequence of KiSS-1 receptor (Homo sapiens) (Q969F8 whole entry, looked up): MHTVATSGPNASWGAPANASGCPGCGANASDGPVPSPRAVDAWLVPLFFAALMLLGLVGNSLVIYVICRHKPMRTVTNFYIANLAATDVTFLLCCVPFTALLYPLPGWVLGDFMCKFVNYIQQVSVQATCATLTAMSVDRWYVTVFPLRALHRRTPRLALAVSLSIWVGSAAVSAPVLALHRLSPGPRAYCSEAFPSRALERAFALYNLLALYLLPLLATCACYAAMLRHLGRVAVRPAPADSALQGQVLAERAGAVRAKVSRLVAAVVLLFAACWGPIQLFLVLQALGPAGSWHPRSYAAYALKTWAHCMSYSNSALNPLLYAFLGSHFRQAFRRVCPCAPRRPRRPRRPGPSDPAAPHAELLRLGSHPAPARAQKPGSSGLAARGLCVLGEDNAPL

Turning to `CSc1cnccn1`, the Potency result in experiment [1], in experiment [2], in experiment [3], in experiment [4], in [5] and in experiment [6] was “inactive” each time. Further, the Potency entry in experiment [7], in experiment [8], in [9], in [10], in experiment [11] and in experiment [12] was “inactive” throughout. For the same molecule, the Potency result in [13], in [14], in [15], in experiment [16], in experiment [17] and in experiment [18] was “inactive” throughout. The Potency entry in [19] and in [20] was “inactive” in each case.
In the case of `CCCCC(CC)C(=O)OCCOCCOCCOC(=O)C(CC)CCCC` (configuration not stated), the Potency entry in experiment [1], in experiment [3], in experiment [4], in experiment [5], in [6] and in [7] was “inactive” each time. The Potency result in experiment [8], in experiment [9], in experiment [10], in experiment [11], in experiment [12] and in experiment [13] was “inactive” in each case. Moreover, the Potency result in experiment [14], in [15], in [16], in [17], in [18] and in experiment [19] was “inactive” throughout. The Potency result in [20] is “inactive”. Also, in experiment [2], the Potency was 68.6 µM (active).
As for `C=C(C)[C@@H]1CCC2=CCC[C@@H](C)[C@]2(C)C1`, the Potency result in experiment [1], in experiment [2], in [3], in experiment [4], in experiment [5] and in experiment [7] was “inactive” each time. The Potency entry in [9], in experiment [10], in experiment [11], in [12], in experiment [14] and in [15] was “inactive” in each case. The Potency result in experiment [16], in experiment [17], in [18], in experiment [19] and in experiment [20] was “inactive” in each case.
`COc1cccc(OC)c1O`: the Potency result in experiment [1], in [2], in [3], in experiment [4], in experiment [5] and in experiment [6] was “inactive” in each case. The Potency entry in [7], in [8], in experiment [9], in [10], in experiment [11] and in [12] was “inactive” each time. For the same molecule, the Potency result in [13], in [14], in [15], in [16], in experiment [17] and in [19] was “inactive” throughout. The Potency entry in experiment [20] was “inactive”.
Turning to `CC(=O)O[C@H]1C[C@@H]2CC[C@@]1(C)C2(C)C`, the Potency entry in experiment [1], in experiment [2], in experiment [3], in [4], in experiment [5] and in [8] was “inactive” in each case. The Potency entry in experiment [9], in experiment [10], in [11], in [12], in experiment [14] and in [15] was “inactive” throughout. Moreover, the Potency result in [16], in experiment [17], in [19] and in experiment [20] was “inactive” in each case.
Turning to `C=CC(=O)OCCCCCCCC`, the Potency entry in [1], in [2], in experiment [3], in experiment [4], in experiment [5] and in experiment [7] was “inactive” in each case. The Potency result in experiment [9], in [10], in [11], in experiment [12], in [13] and in [14] was “inactive” each time. Further, the Potency entry in experiment [15], in experiment [16], in experiment [17], in experiment [19] and in experiment [20] was “inactive” each time.
For `OCCC(F)(F)C(F)(F)C(F)(F)C(F)(F)C(F)(F)C(F)(F)F`, the Potency entry in experiment [1], in experiment [2], in experiment [3], in experiment [4], in [5] and in experiment [6] was “inactive” throughout. The Potency result in [7], in experiment [8], in experiment [9], in experiment [10], in experiment [11] and in [12] was “inactive” each time. In addition, the Potency entry in experiment [13], in experiment [14], in experiment [15], in experiment [17], in [18] and in experiment [19] was “inactive” each time. Besides, the Potency result in experiment [20] is “inactive”.
For the molecule `O=C(CCN1CCN(CCO)CC1)N1c2ccccc2Sc2ccc(C(F)(F)F)cc21`, the Potency entry in experiment [1], in experiment [2], in [3], in experiment [4], in experiment [5] and in experiment [6] was “inactive” each time. Also, the Potency result in experiment [7], in [8], in experiment [9], in [10], in experiment [11] and in experiment [12] was “inactive” throughout. The Potency result in [13], in experiment [14], in [16], in experiment [17], in experiment [18] and in [19] was “inactive” in each case. Further, the Potency entry in experiment [20] was “inactive”.

These data come from PubChem BioAssay (Tox21).
